uPA generation: qHTS for Inhibitors of Cell Surface uPA Generation. AID 540303, 2011. cell surface uPA generation assay, qHTS. Potency, µM (titrated, usually from 38.3 µM), usual class: inhibitors. 330,000 tested, 0.31% active; active = well fitted inhibition curve with a large enough effect; inconclusive = small, poorly fitted or top-dose-only effect; inactive = no such curve, though single readings can be large or run the other way; tested in mouse RAW 264.7 cells; also: nearly all actives have a fitted effect of over 55% in size
ELG1 genotoxic: qHTS screen for small molecules that induce genotoxicity in human embryonic kidney (HEK293T) cells expressing luciferase-tagged ELG1 | Potency, µM (titrated, usually from 46 µM), hits mostly activators | 330,000 tested, 1.3% active | HEK293T ELG1-luciferase reporter, luminescence, 16 h; also: nearly all actives have a fitted effect of over 60% in size
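Reporter readout depends on ELG1 protein level, which increases with genetic stress. After 16 hr compound exposure at 37 °C, luciferase activity was quantified using ONE-Glo.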
Rab9 prom act: qHTS Assay for Rab9 Promoter Activators | Potency, µM (top dose mostly 9.22 µM), most hits filed as activators | 320,000 tested, 2.8% active | Huh7 Rab9 promoter-luciferase reporter, luminescence, 24 h; also: nearly all actives have a fitted effect of over 60% in size
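Promoter activation is measured as luciferase luminescence in Huh7 cells stably transfected with a Rab9 promoter–luciferase construct, following 24 h compound exposure at 37 °C and 10 min reagent incubation at ambient temperature.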
FLuc modulator: qHTS profiling assay for firefly luciferase inhibitor/activator using purifed enzyme and Km concentrations of substrates (counterscreen for miR-21 project); Luciferin 4-monooxygenase (Photinus pyralis), P08659; purified FLuc, Km substrates, luminescence inhibition; Potency, µM (doses to about 57.5 µM), hits mostly inhibitors; 360,000 tested, 6.9% active; AID 588342, 2011; also: nearly all actives have a fitted effect of over 55% in size
Target sequence (P08659 whole entry, looked up): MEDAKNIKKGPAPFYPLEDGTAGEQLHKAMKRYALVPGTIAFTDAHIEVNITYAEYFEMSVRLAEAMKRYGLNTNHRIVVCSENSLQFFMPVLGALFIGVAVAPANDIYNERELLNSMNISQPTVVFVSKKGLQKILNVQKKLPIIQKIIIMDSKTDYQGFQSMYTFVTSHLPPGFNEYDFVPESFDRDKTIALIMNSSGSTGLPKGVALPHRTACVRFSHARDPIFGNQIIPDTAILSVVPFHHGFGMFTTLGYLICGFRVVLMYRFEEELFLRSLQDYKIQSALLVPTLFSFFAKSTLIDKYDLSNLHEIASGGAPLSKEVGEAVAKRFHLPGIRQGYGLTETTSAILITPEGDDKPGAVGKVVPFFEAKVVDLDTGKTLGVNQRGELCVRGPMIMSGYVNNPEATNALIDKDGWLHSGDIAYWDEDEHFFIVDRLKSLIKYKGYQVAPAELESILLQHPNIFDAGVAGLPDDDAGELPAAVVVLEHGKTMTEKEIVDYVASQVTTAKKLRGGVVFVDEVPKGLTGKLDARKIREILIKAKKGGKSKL
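Purified P. pyralis luciferase (10nM final) with 10uM D-luciferin and 10uM ATP (Km levels) in 50mM Tris acetate pH 7.5, 10mM Mg acetate, 0.01% Tween-20, 0.05% BSA; qHTS 6-point titration, ~60 µM downward; luminescence read.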
SMN2 splice up: qHTS Assay for Enhancers of SMN2 Splice Variant Expression; HEK293 SMN2-luciferase splicing reporter, luminescence, 30-36 h; Potency, µM (doses to about 46.1 µM), hits mostly activators; 210,000 tested, 2.8% active; AID 1458, 2008; also: nearly all actives have a fitted effect of over 55% in size
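HEK293 cells carry an SMN2 […]–luciferase reporter in which exon 7 inclusion puts luciferase in frame. Cells were plated 10-12 h before compound addition, then incubated 30-36 h at 37C. ONE-Glo luminescence was read; sodium butyrate at 4.5 mM final served as control.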
NPC1 promoter act: qHTS Assay for NPC1 Promoter Activators; AID 485313, 2010; 320,000 tested, 2.4% active; Huh7 NPC1 promoter luciferase reporter, 24 h; Potency, µM (top dose mostly 9.22 µM), usual class: activators; also: nearly all actives have a fitted effect of over 60% in size
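Quantitative HTS used a cell-based reporter: Huh7 cells stably bearing the NPC1 promoter upstream of luciferase were treated with compounds for 24 h, and promoter activation was read as luminescence.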
Hits are given with their value; n = inactive; u = inconclusive; x = no result given; [ ] = dose if it differs, or a comment. The list is not random: actives were taken first. Their share in the collection is about 7.3%. Unless noted, calls follow the shape of the dose curve; as a rule, active = well fitted curve in the direction sought with a large enough effect; inconclusive = small, poorly fitted or top-dose-only effect, or another doubt; inactive = no such curve, though single readings can be large; an effect the other way counts as inactive or inconclusive.

SMILES	uPA generation	ELG1 genotoxic	Rab9 prom act	FLuc modulator	SMN2 splice up	NPC1 promoter act
Cc1ccc(-c2nnc(SCc3ccccc3C#N)o2)cc1	x	x	x	0.34µM	2.2µM	x
CC(C)=CCn1cnc2c1C(NOCc1ccccc1)=NCN2	x	x	x	x	n	x
Nc1c(C(=O)Nc2ccc(F)cc2)nnn1-c1cccc(C(F)(F)F)c1	n	n	n	n	n	n
O=C(N/N=C/c1ccccc1O)NC12CC3CC(CC(C3)C1)C2	n	u	6.3µM	21µM	x	u
COc1ccc(CNC(=O)COC(=O)CCN2C(=O)C3CC=CCC3C2=O)cc1OC (stereo not drawn)	n	n	n	n	x	n
Cc1ccc(NC(=O)C(=O)NC2CCCCC2)cc1	n	u	1.12µM	u	5.01µM	1.58µM
Cc1ccc(-n2ncc3c(NCCc4ccccc4)ncnc32)cc1	x	x	x	24µM	x	x
CN(CCc1ccccn1)c1ccc2c(c1)C(=O)c1ccccc1-2	x	x	x	x	n[9.22 µM]	x
O=C(NNC1=NS(=O)(=O)c2ccccc21)c1ccccc1Cl	n	n	n	17µM	x	n
Cc1ccc(Nc2nc(N)nc(CSc3nccn3C)n2)c(C)c1	n	15µM	u	u	n	u
Cc1ccc(NC(=O)C(=O)NCC(c2ccc3c(c2)OCO3)N2CCOCC2)c(C)c1 (stereo not drawn)	x	x	x	n	x	x
CCOC(=O)C1CCN(c2nc(N)c3c(N)nc(SCC(=O)O)cc3c2C#N)CC1	n	n	n	17µM	x	n
CC(=O)c1cccc(NC(=O)c2ccc(C)o2)c1	n	n	n	u	n	n
O=[N+]([O-])c1ccccc1S(=O)(=O)Nc1ccc(-c2ccc(N3CCCC3)nn2)cc1	n	n	n	n	x	n
COc1cc(C(=O)Nc2ccc3c(c2)ncn3C)cc(OC)c1OC	u	u	n	u	x	n
O=C(Nc1ncccc1O)c1ccc2ccccc2c1	n	n	n	n	x	n
Nc1c(C(=O)N2CCOCC2)sc2nc3c(cc12)CCCC3	n	0.58µM	0.11µM	0.48µM	x	0.35µM
C=CCSc1n[nH]c(-c2ccc(OCCCC)cc2)n1	n	18µM	u	15µM	u	u
Cc1ccccc1NC(=O)Cc1nc(-c2ccc3ccccc3c2)cs1	n	n	n	n	n	n
COc1cccc(CN2C(=O)c3ccccc3Sc3ccc(C(=O)NCCc4ccc(C)cc4)cc32)c1	x	x	x	n	n	x
CCOc1ccc(-n2ccnc2SCC(=O)Nc2cccc3ccccc23)cc1	x	x	x	n	x	x
Cc1cccc(C)c1OC(=O)CSc1nnc(-c2ccc3c(c2)OCO3)o1	x	x	x	n	x	x
Cc1sc(NC(=S)Nc2ccc(F)cc2)c(C(N)=O)c1C	n	n	n	n	x	n
CC(=O)n1c2ccccc2c2nc3ccccc3nc21	n	u	2.82µM	u	x	3.16µM
O=C(NCc1ccccc1)c1csc(-c2cccnc2)n1	n	n	n	n	x	n
SMILES	uPA generation	ELG1 genotoxic	Rab9 prom act	FLuc modulator	SMN2 splice up	NPC1 promoter act
COc1ccc(CCN2C(=NC(=O)CCC(=O)O)SC3CS(=O)(=O)CC32)cc1OC (stereo not drawn)	n	n	n	27µM	n	n
COC(=O)/C=C/C(C)=C/C=C/C(C)=C/C=C/C=C(C)/C=C/C=C(C)/C=C/C(=O)O	x	x	x	x	n	x
C#CCSc1nncn1C(=O)/C=C/c1ccccc1	n	n	n	19µM	n	n
Cc1ccc(-c2ccnc(-c3ccc(O)cc3)n2)cc1	n	u	n	21µM	n	n
Cc1ccc(C(=O)NC2CCC(C)CC2)s1 (stereo not drawn)	n	u	0.4µM	u	x	0.89µM
CCCc1ccc(OCc2nc(-c3ccc(NC(=O)c4cccs4)cc3)no2)cc1	n	u	u	13µM	u	n
O=c1oc2ccccc2cc1NCc1ccccc1O	n	u	n	15µM	n	n
CCOC(=O)Cc1ccc2sc(-c3ccccc3)nc2c1	n	6.51µM	1.58µM	0.477µM	15.8µM	3.16µM
CCc1ccc2nc(N3CCN(C(=O)C4CC4)CC3)sc2c1	x	x	x	15µM	x	x
CC(C)(C)Nc1nc2cc([N+](=O)[O-])ccc2o1	n	n	n	u	x	n
Cc1cccc(NC(=O)c2ccc3c(c2)CCN3S(C)(=O)=O)c1	n	u	u	15µM	x	u
O=C(O)c1cc(N/N=C/c2ccc3c(c2)OCCO3)ccc1Cl	n	0.291µM	u	1.07µM	0.316µM	u
CN1CCN(C(=O)c2ccc(-c3cccs3)s2)CC1	n	u	2.2µM	11µM	x	1.8µM
CC(=O)NC12CC3CC(C1)CC(C(=O)Nc1nc4ccc(F)cc4s1)(C3)C2	n	n	u	13µM	x	u
Cc1ccc(COn2c(-c3ccc(Cl)cc3)nc3ccc([N+](=O)[O-])cc32)cc1	n	n	u	17µM	u	u
CCOc1ccccc1NC(=O)c1c2c(nc3ccccc13)C(=O)N(C1CCCCC1)C2	x	x	x	n	x	x
CCCCN(CCCC)CCCNC(=O)c1cc(-c2ccc(Cl)s2)nc2ccccc12	x	x	x	n	n	x
COCC(=O)N/N=C/c1c(C)[nH]n(-c2ccccc2)c1=O	n	n	n	n	x	n
CCN=c1scc(-c2ccccc2)n1/N=C/c1ccccn1	n	u	0.56µM	0.6µM	14µM	0.35µM
CC(=O)Oc1cc(O)c2c(=O)c(OC(C)=O)c(-c3ccc(OC(C)=O)c(OC(C)=O)c3)oc2c1	10µM	x	x	x	x	x
Cc1cccc(Nc2nnc(SCC3CCCCO3)s2)c1 (stereo not drawn)	n	n	2.8µM	5.4µM	20µM	4µM
CN(CC1CCCCO1)C(=O)c1cc(COc2ccc(F)cc2Cl)on1 (stereo not drawn)	n	n	2.8µM	u	x	u
COc1ccc(/C=N/NC(=O)c2ccc3nc[nH]c3c2)c(OC)c1	u	n	n	17µM	x	n
O=C(Nc1ccc2c(c1)OCO2)c1ccc(CO)cc1	u	u	2.8µM	9.5µM	x	3.2µM
Cc1nnc(SCC(=O)c2cc(C)n(-c3ccc4c(c3)OCO4)c2C)s1	n	u	u	23.9µM	x	n
COCCNC(=O)CSc1nc2scc(-c3ccccc3)c2c(=O)[nH]1	n	n	n	n	x	n
O=C(Nc1cccc(C(=O)OCc2cc(=O)n3nc(C4CC4)sc3n2)c1)c1cccc(F)c1	x	x	x	n	x	x
COc1ccc(C=O)cc1Oc1nc(Cl)ncc1F	n	n	n	n	n	n
